The record followed here is PubChem BioAssay (Tox21).

Calls of active or inactive are those of the source. Unless noted, calls follow the shape of the dose curve; as a rule, active = well fitted curve in the direction sought with a large enough effect in the repeat runs; inconclusive = weak or mixed curves; inactive = no such curve, though single readings can be large; an effect the other way counts as inactive or inconclusive.

The nature of test [1]: qHTS assay to identify small molecule antagonists of the thyroid receptor (TR) signaling pathway - cell viability counter screen (AID 743064). Also: nearly all actives have a fitted effect of over 50% in size. Also: potency is read from the fitted curve at half-maximal effect. In short, it runs like this: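 GH3.TRE-Luc rat pituitary cells dosed after 4 hr plating, co-stimulated with T3 at 1 nM final, incubated 23.5 h at 37 C. Viability measured in the same wells by CellTiter-Fluor fluorescence after 30 min further at 37 C.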
A general note: In qHTS, concentration-response curves come from the screen itself.

Test [2] has as its system thyroid hormone receptor (rat, GH3 cells). Kind of test: qHTS assay to identify small molecule agonists of the thyroid receptor (TR) signaling pathway (AID 743066; calls by dose curve).
The target of test [3] is Estrogen receptor (Homo sapiens) (UniProt P03372). Kind of test: qHTS assay to identify small molecule antagonists of the estrogen receptor alpha (ER-alpha) signaling pathway (AID 743069; active = well fitted curve in the direction sought with a large enough effect in the signal ratio in the repeat runs, not every such curve was filed as active; inconclusive = weak or mixed curves, or effect the other way; inactive = no such curve, though single readings can be large or run the other way; the % refers to the signal ratio). The gist of the method: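 ER-alpha-UAS-bla GripTite HEK293 line; 2% charcoal-stripped FBS overnight; plated, 4 hr 37C/5% CO2; cpd in DMSO + 17beta-estradiol, 18 hr 37C; LiveBLAzer B/G FRET substrate 2 hr RT; fluorescence intensity.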

Test [4] in a line: qHTS assay to identify small molecule antagonists of the estrogen receptor alpha (ER-alpha) signaling pathway - cell viability counter screen (AID 743074; calls by dose curve;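 also: HEK293 cells carrying ER-alpha-UAS-bla reporter stimulated with 17beta-estradiol; nearly all actives have a fitted effect of over 45% in size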).
In test [5] the target is Estrogen receptor (Homo sapiens) (UniProt P03372). Kind of test: qHTS assay to identify small molecule agonists of the estrogen receptor alpha (ER-alpha) signaling pathway (AID 743075; calls by dose curve;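 also: HEK293 GripTite cells with ER-alpha and UAS-driven beta-lactamase reporter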; also: potency is read from the fitted curve at half-maximal effect).
For test [6] the target is unchanged. Kind of test: qHTS assay to identify small molecule agonists of the estrogen receptor alpha (ER-alpha) signaling pathway using the BG1 cell line (AID 743079). Also: nearly all actives have a fitted effect of over 20% in size. Also: potency is read from the fitted curve at half-maximal effect. The conditions noted are these: BG1Luc4E2 cells, ERE-luciferase agonist, 22 h; activation: at 70.3 µM (top of the series).
Test [7] in a line: qHTS assay to identify small molecule antagonists of the estrogen receptor alpha (ER-alpha) signaling pathway using the BG1 cell line (AID 743080; calls by dose curve;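 also: BG1 cells stimulated with 17beta-estradiol alongside compound; nearly all actives have a fitted effect of over 25% in size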). In short, it runs like this: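 BG1-Luc-4E2 cells (endogenous full-length ER-alpha, 4xERE luciferase) hormone-starved 5 days in charcoal-stripped FBS, plated 4,000/well for 24 h, then compound plus 17beta-estradiol for 21.5 h at 37 C; ONE-Glo luminescence read.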

The target in another test is Aromatase (Homo sapiens) (UniProt P11511). Kind of test: qHTS assay to identify aromatase inhibitors (AID 743083). Also: nearly all actives have a fitted effect of over 55% in size. Also: potency is read from the fitted curve at half-maximal effect.
A short description of test [8]: qHTS assay to identify small molecule antagonists of the estrogen receptor alpha (ER-alpha) signaling pathway using the BG1 cell line - cell viability counter screen (AID 743081).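 Also: compound given together with 17beta-estradiol as the ER stimulus; nearly all actives have a fitted effect of over 45% in size.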
A short description of test [9]: qHTS assay to identify small molecule antagonists of the thyroid receptor (TR) signaling pathway (AID 743065). Also: potency is read from the fitted curve at half-maximal effect; nearly all actives have a fitted effect of over 55% in size. In short, it runs like this:
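Antagonism measured as loss of luciferase signal in GH3 cells stably carrying a TRE-luciferase reporter, co-treated with compound and T3 (1 nM final) for 23.5 h at 37 C. Viability was read in the same well by CellTiter-Fluor.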

Chain of Estrogen receptor (Homo sapiens) (P03372 whole entry, looked up): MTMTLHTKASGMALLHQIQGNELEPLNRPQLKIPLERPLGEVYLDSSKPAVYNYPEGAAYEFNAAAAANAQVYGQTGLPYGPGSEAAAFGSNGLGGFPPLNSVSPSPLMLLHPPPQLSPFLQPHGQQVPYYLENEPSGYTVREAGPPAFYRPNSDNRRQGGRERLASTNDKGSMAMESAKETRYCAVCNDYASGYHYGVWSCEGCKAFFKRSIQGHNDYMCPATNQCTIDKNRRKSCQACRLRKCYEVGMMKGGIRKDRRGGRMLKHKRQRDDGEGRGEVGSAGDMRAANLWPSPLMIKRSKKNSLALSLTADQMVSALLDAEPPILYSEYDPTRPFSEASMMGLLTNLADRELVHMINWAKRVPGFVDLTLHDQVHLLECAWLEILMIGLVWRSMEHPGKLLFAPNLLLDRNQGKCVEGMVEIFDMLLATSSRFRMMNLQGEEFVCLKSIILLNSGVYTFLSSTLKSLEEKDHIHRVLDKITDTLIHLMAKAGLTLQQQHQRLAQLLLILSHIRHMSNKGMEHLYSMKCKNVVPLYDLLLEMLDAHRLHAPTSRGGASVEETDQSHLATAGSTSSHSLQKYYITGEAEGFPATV
Chain of Aromatase (Homo sapiens) (P11511 whole entry, looked up): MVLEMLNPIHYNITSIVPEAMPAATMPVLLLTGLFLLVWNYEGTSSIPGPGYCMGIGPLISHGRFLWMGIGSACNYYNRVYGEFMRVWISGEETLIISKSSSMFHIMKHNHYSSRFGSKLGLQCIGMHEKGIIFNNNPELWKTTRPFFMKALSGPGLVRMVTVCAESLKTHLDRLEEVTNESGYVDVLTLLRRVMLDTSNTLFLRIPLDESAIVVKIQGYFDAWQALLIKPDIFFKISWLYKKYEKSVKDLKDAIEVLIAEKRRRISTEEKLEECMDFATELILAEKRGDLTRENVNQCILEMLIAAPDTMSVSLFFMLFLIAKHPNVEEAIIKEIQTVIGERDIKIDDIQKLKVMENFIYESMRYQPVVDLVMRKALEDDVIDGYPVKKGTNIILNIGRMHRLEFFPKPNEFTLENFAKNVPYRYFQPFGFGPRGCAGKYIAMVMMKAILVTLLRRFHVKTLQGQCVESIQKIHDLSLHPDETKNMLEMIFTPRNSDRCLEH

`O=S(=O)(O)Oc1ccc(C(c2ccc(OS(=O)(=O)O)cc2)c2ccccn2)cc1`: the Potency result in test [1], in test [2], in test [3], in [4], in test [5] and in test [6] was “inactive” in each case. Also, the Potency entry (in [7]; with Aromatase (Homo sapiens)) was “inactive” in each case.
For the compound `COc1ccc2c(c1)N(C[C@H](C)CN(C)C)c1ccccc1S2`, the Potency in test [1] is 4.52 µM (active). The Potency result in test [2], in test [3], in test [4], in [5], in test [6] and in [7] was “inactive” throughout. In test [8], the Potency entry was “inactive”.
On to `CO/N=C(\C(=O)N[C@@H]1C(=O)N2C(C(=O)O)=CCS[C@H]12)c1csc(N)n1`, for which the Potency result in [1], in [2], in test [3], in [4], in [5] and in [6] was “inactive” in each case. The Potency entry (in test [7]; in test [8]; with Aromatase (Homo sapiens)) was “inactive” each time.
For `CC(=O)O[C@H]1C[C@@H]2CC[C@@H]3[C@H](CC[C@@]4(C)[C@H]3C[C@H](N3CC[N+](C)(C)CC3)[C@@H]4OC(C)=O)[C@@]2(C)C[C@@H]1N1CC[N+](C)(C)CC1`, the Potency entry in test [1], in test [2], in [3], in test [4], in test [5] and in test [6] was “inactive” each time. Also, the Potency result (in test [7]; in [8]; in the test with Aromatase (Homo sapiens)) was “inactive” each time.
On to `CC(C)[C@H](N)C(=O)OCC(CO)OCn1cnc2c(=O)[nH]c(N)nc21` (stereo partly specified), for which the Potency entry in test [1], in test [2], in test [3], in test [4], in test [5] and in test [6] was “inactive” in each case. In addition, the Potency result (in test [7]; in [8]; with Aromatase (Homo sapiens)) was “inactive” in each case.
For the compound `Cc1cccc(C)c1N(CCCc1cccnc1)C(=O)C(C)N` (stereo unspecified), the Potency result in [1], in test [2], in [3], in test [4], in test [5] and in test [6] was “inactive” each time. The Potency entry in test [7] and in test [8] was “inactive” throughout. In addition, in the test with Aromatase (Homo sapiens), the Potency was 5.96 µM (active).
For the compound `CC(C)=CCC/C(C)=C/C=C/C(C)=C/C=C/C(C)=C/C=C/C=C(C)/C=C/C=C(C)/C=C/C=C(\C)CCC=C(C)C`, the Potency result in [1], in test [2], in test [3], in test [4], in test [7] and in test [8] was “inactive” each time. Also, in the test with Aromatase (Homo sapiens), the Potency entry was “inactive”. The Potency in test [5] is 7.56 µM [inconclusive] (active); in test [6], 6.68 µM (active).
With `Cc1cccc(C)c1Nc1ncccc1C(=O)O`, the Potency entry in test [1], in test [2], in test [3], in [4], in test [5] and in [8] was “inactive” each time. Moreover, the Potency result in the test with Aromatase (Homo sapiens) was “inactive”.
For the compound `COc1ccc2c(c1)OC(C)(C)C(c1ccccc1)C2c1ccc(OCCN2CCCC2)cc1` (stereo unspecified), the Potency in [1] is 10.6 µM (active); in test [9], 9.44 µM (active). Besides, the Potency result in test [6], in [7] and in test [8] was “inactive” in each case.
In the case of `O=P(O)(O)OC(Cn1cncn1)(Cn1cncn1)c1ccc(F)cc1F`, the Potency result in test [1], in test [2], in test [3], in [4], in [5] and in test [6] was “inactive” each time. For the same compound, the Potency result (in test [7]; in the test with Aromatase (Homo sapiens)) was “inactive” in each case.
For `CCCC(=O)N1CCCN(c2nc(N)c3cc(OC)c(OC)cc3n2)CC1`, the Potency entry in [1], in [2], in test [3], in test [4], in [5] and in test [7] was “inactive” throughout. In addition, the Potency result (in test [8]; in the test with Aromatase (Homo sapiens)) was “inactive” in each case.
In the case of `CC1(C)S[C@@H]2[C@H](NC(=O)C3(N)CCCCC3)C(=O)N2[C@H]1C(=O)O`, the Potency entry (in test [1]; in [2]; in [4]; in test [8]; in the test with Aromatase (Homo sapiens)) was “inactive” throughout.
As to `CC(=O)N[C@@H]([C@@H](O)[C@H](O)[C@H](O)CO)[C@@H](O)CC(=O)C(=O)O`, the Potency result (in [1]; in [2]; in test [4]; in test [8]; with Aromatase (Homo sapiens)) was “inactive” in each case.
In the case of `CC1(C)C2CC[C@]3(C)[C@H](C(=O)C=C4[C@@H]5C[C@@](C)(C(=O)O)CC[C@]5(C)CC[C@]43C)[C@@]2(C)CC[C@@H]1O[C@H]1O[C@H](C(=O)O)[C@@H](O)[C@H](O)[C@H]1O[C@@H]1O[C@H](C(=O)O)[C@@H](O)[C@H](O)[C@H]1O` (stereo partly specified), the Potency result (in test [1]; in test [2]; in test [4]; in test [8]; with Aromatase (Homo sapiens)) was “inactive” in each case.
Take `O=C(O)[C@H](CC(=O)N1C[C@H]2CCCC[C@H]2C1)Cc1ccccc1`: the Potency entry in test [1], in [2], in test [3], in test [5], in test [7] and in test [8] was “inactive” each time. Besides, the Potency result with Aromatase (Homo sapiens) was “inactive”. In test [6], the Potency is 33.5 µM (active).
`Cc1c(O)cc2c(c1C)O[C@](C)(CCC[C@H](C)CCC[C@H](C)CCCC(C)C)CC2`: the Potency entry in test [1], in test [2], in test [4], in test [5], in test [6] and in test [7] was “inactive” in each case. Also, the Potency result (in [8]; in the test with Aromatase (Homo sapiens)) was “inactive” in each case.
Regarding `C/C=C(/CC[C@@H](C)[C@H]1CC[C@H]2C3=CC[C@H]4[C@H](C)[C@@H](O)CC[C@]4(C)[C@H]3CC[C@]12C)C(C)C`, the Potency entry (in [1]; in test [2]; in test [4]; in test [8]; in the test with Aromatase (Homo sapiens)) was “inactive” throughout.
`COc1cc2c(cc1OC)[C@@H](c1ccccc1)CN(C)CC2`: the Potency result in test [1], in [2], in [4], in test [5], in [6] and in [7] was “inactive” in each case. Also, the Potency result in [8] is “inactive”.
`O=C1/C(=C\c2cccs2)CCC/C1=C\c1cccs1`: the Potency result (in [1]; in [2]; in test [4]; in test [8]; with Aromatase (Homo sapiens)) was “inactive” in each case. Moreover, the Potency in test [6] is 26.6 µM (active).
Turning to `O=C(O)c1cc(O)c2c(c1)[O][Bi][O]2`, the Potency entry (in test [1]; in test [2]; in test [4]; in [7]; in test [8]; with Aromatase (Homo sapiens)) was “inactive” each time. Also, the Potency in test [5] was 0.012 µM [inconclusive] (active); in test [6], 0.0019 µM (active).
